Laboratory results from PubChem BioAssay (NCATS).
Results filed as inconclusive are left out. Where a call stands in place of a potency, no number is given. Active and inactive are the calls of the source. Calls come from the whole dose curve; as a rule, active = well fitted cell-killing curve with a large enough effect; inconclusive = small, poorly fitted or top-dose-only effect, or effect the other way; inactive = no such curve, though single readings can be large or run the other way.

How the values were obtained:
[1] = Viability qHTS for spleen associated tyrosine kinase inhibitor (SYKi) naive MV4-11 cells (AID 1963823); note: nearly all actives have a fitted effect of over 40% in size
How it was run: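 In this viability screen, compounds acted on SYK inhibitor naive MV4-11 cells for three days (72 hr, 37 C). Remaining viable cells were measured by CellTiter-Glo luminescence following a 10 min room-temperature development.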

[2] = Viability qHTS for spleen associated tyrosine kinase inhibitor (SYKi) drug resistant MV4-11 cells (AID 1963824); note: nearly all actives have a fitted effect of over 35% in size
How it was run: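 CellTiter-Glo luminescence, read 10 min after reagent addition, reports viability after a 72 hr compound exposure. Cells are an MV4-11 line made resistant to SYK inhibition, seeded at 500 per well onto compound-containing plates.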
Potency is the fitted concentration of half-maximal effect.

Row | Structure (SMILES) | Potency [1] | Potency [2]
1 | CC(C)[C@@H](C)/C=C/[C@@H](C)[C@H]1CC[C@H]2C3=CC=C4C[C@@H](O)CC[C@]4(C)[C@H]3CC[C@]12C | inactive | inactive
2 | Cc1cc(O)cc(O[C@@H]2O[C@H](CO)[C@@H](O)[C@H](O)[C@H]2O)c1 | inactive | inactive
3 | CC(O)(C(=O)O)C1CCC2(C)C1CCC1(C)C2CCC2C3(C)CCC(O)C(C)(COC4OC(CO)C(O)C(O)C4O)C3CCC21C (stereo not given) | inactive | inactive
4 | CC(=O)c1ccc(O[C@@H]2O[C@H](CO[C@@H]3OC[C@@H](O)[C@H](O)[C@H]3O)[C@@H](O)[C@H](O)[C@H]2O)cc1 | inactive | inactive
5 | OC[C@H]1O[C@@H](OC[C@H]2O[C@@H](OCc3ccccc3)[C@H](O)[C@@H](O)[C@@H]2O)[C@H](O)[C@@H](O)[C@@H]1O | inactive | inactive
6 | Oc1cccc(-c2nc(N3CCOCC3)c3sccc3n2)c1 | 0.82 µM (active) | 2.06 µM (active)
7 | Nc1ccc(-c2cnc(N)c(-c3ccc(Cl)cc3)c2)cn1 | 5.8 µM (active) | 8.2 µM (active)
8 | CCNC(=O)Nc1ccc(-c2nc3c(c(N4CCOC[C@H]4C)n2)CCN(C2COC2)C3)cc1 | 0.461 µM (active) | 0.82 µM (active)
9 | COC(=O)C1=C[C@@H](O)[C@@H](O)[C@H](O[C@@H]2O[C@H](CO)[C@@H](O)[C@H](O)[C@H]2OC(=O)/C=C/c2ccccc2)C1 | inactive | inactive
10 | C[C@H](NC(=O)C(C)(C)Oc1ccc(C(F)(F)F)cn1)[C@@H](Cc1ccc(Cl)cc1)c1cccc(C#N)c1 | 13 µM (active) | 9.2 µM (active)
